Sampled rows, rich in hits. Any-hit rate of the full collection: about 1.3%.
PKM2 activator = PKM2 (human) enzyme activation | P14618 | purified PKM2, Kinase-Glo ATP luminescence, activation; response scale: 0% is enzyme alone, no compound | Potency, µM (titrated, usually from 57.5 µM), most hits filed as activators | 260,000 tested, 0.34% active; further: nearly all actives have a fitted effect of over 55% in size
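Kinase-Glo luminescence reports ATP generated from ADP (0.1 mM) and PEP (0.5 mM) by purified hPK-M2 after 1 h at room temperature, pH 7.2 imidazole buffer; intermediate enzyme activity allows detecting inhibitors and activators.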
TrxR1 substrate = substrates of rat thioredoxin reductase 1; O89049; purified TrxR1 substrate turnover, NADPH consumption readout; Potency, µM (series often up to 114 µM); 390,000 tested, 0.01% active; further: nearly all actives have a fitted effect of over 50% in size
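Rat TrxR1, dispensed at 90 nM, was prereduced with 400 uM NADPH (final) for 5 min at ~22 deg C, then incubated with compound 15 min before 400 uM selenite. A first-read NADPH fluorescence drop versus no-compound background flagged substrates.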
rTrxR1 inhibitor = inhibitors of rat thioredoxin reductase 1; O89049; recombinant rTrxR1, NADPH fluorescence consumption, selenite substrate; Potency, µM (top dose mostly 114 µM), hits mostly inhibitors; 390,000 tested, 1% active; AID 588453; further: nearly all actives have a fitted effect of over 65% in size
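Rat TrxR1 (90 nM in the dispensed reagent) was pre-reduced with 400 uM NADPH for 5 min at room temperature, then incubated with compound for 15 min. After 400 uM selenite was added, NADPH fluorescence (Ex 340/Em 450 nm) was followed for 8 min.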
mIDH1 inhibitor = blocks human mutant IDH1 R132H enzyme | 390,000 tested, 0.093% active | Potency, µM (highest dose often 76.6 µM), usual class: inhibitors | IDH1-R132H enzyme, NADPH consumption, diaphorase/resazurin fluorescence | AID 602179 | O75874; further: nearly all actives have a fitted effect of over 65% in size
Target sequence (O75874 whole entry R132H, stated change not applied): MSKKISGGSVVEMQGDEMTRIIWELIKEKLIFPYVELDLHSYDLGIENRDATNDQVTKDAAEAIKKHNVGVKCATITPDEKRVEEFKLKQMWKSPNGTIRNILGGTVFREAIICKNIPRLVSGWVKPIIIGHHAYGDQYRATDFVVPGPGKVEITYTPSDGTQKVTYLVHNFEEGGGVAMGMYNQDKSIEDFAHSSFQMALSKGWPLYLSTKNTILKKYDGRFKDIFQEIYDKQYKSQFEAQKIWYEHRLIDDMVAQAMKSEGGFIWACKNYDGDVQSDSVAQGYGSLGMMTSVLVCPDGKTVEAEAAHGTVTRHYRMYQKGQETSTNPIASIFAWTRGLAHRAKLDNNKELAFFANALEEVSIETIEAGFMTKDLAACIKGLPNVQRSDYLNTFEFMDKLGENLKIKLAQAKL
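IDH1-R132H (0.5 ug/mL dispensed) in pH 7.5 Tris buffer was preincubated 30 min with compound, then given a substrate mix of 0.016 mM NADPH and 2 mM alpha-KG for 80 min at room temperature; remaining NADPH was read by diaphorase/resazurin fluorescence.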
Anesthetic bind = candidate novel general anesthetic via apoferritin binding; apoferritin/1-aminoanthracene competitive binding, fluorescence; Potency, µM (doses to about 77.5 µM), usual class: inhibitors; 350,000 tested, 0.074% active; AID 485281; further: nearly all actives have a fitted effect of over 20% in size
Target sequence (P02791 2-175 limits assumed): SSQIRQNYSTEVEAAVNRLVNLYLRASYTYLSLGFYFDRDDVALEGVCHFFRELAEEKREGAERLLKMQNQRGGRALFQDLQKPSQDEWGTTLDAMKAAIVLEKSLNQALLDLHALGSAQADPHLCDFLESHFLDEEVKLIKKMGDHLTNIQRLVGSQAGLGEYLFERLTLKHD
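10 uM apoferritin + 50% sat. 1-AMA, PBS; cpd 10 min RT; Ex380/Em535 endpoint; normalized to free probe vs complex; 4-param Hill fit; propofol titration as pos. ctrl.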
GALK inh = inhibitors of human galactokinase; P51570; Purified GALK, Kinase-Glo residual ATP luminescence; Potency, µM (doses to about 57.5 µM), usual class: inhibitors; 270,000 tested, 0.007% active; AID 1868
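Human GALK (5 nM) with 35 uM ATP and 100 uM galactose in 20 mM HEPES pH 8.0, 5 mM MgCl2, 60 mM NaCl, 1 mM DTT, 0.01% BSA. After 1 h at room temperature, leftover ATP was read by Kinase-Glo Plus luminescence.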
Hits are given with their value; i = inactive; ? = inconclusive; nt = no result given; ! = not active in a repeat; [ ] = another dose, or the depositor's remark. The call rests on the fitted dose curve; in most records, active means well fitted curve in the direction sought with a large enough effect; inconclusive means small, poorly fitted or top-dose-only effect, or another doubt; inactive means no such curve, though single readings can be large; an effect the other way counts as inactive or inconclusive.

SMILES	PKM2 activator	TrxR1 substrate	rTrxR1 inhibitor	mIDH1 inhibitor	Anesthetic bind	GALK inh
COc1ccc(COC(=O)CCS(=O)(=O)c2ccc(C)cc2)cc1	nt	i	i	i	nt	nt
Cc1ccc(/C=C2/C(=O)ON=C2c2ccccc2)o1	?	i	3.98µM	i	i	i
Cc1cc(NC(=O)CSc2ccc(-c3cccc([N+](=O)[O-])c3)nn2)no1	i	i	i	i	i	i
Nc1cc(OCC(F)(F)F)cc([N+](=O)[O-])c1	i	i	i	i	i	nt
CC(=O)Oc1ccc(N2C(=O)C3C4C=CC(C5CC45)C3C2=O)cc1[N+](=O)[O-] (configuration not stated)	i	i	44.7µM	i	i	nt
CCOC(=O)/C(=C/c1c(C)n(C)c2ccc([N+](=O)[O-])cc12)C(C)=O	i	i	45µM	i	i	i
O=C(c1cc2ccccc2[nH]1)c1cc2cc(O)ccc2[nH]1	nt	i	i	nt	nt	nt
CC(=O)O[C@H]1CC(C)(C)C(=C=C/C(C)=C/C=C/C(C)=C/C=C/C=C(C)/C=C/C=C(\C)C(=O)C[C@@]23O[C@]2(C)C[C@@H](O)CC3(C)C)[C@](C)(O)C1	i	i	35µM	i	i	i
Cc1ccc(CN(C)C(=O)c2ccccc2NC(=O)c2ccccc2)o1	nt	i	28µM	i	nt	nt
CCNC(=O)COC(=O)c1cc(-c2ccco2)nc2ccccc12	i	i	11µM	i	i	nt
C=C1C=C(C(F)F)n2ncc(C(=O)NCc3ccc(F)cc3)c2N1	nt	i	i	nt	nt	nt
CC1(C)CC(=O)C2=C(C1)OC1=C(C(=O)CC(C)(C)C1)C2c1ccc(O)cc1O	?	i	3.5µM	i	i	i
CC(C)CC(=O)/C(=C\c1ccc(Cl)cc1Cl)n1cncn1	?	i	8.9µM	i	i	i
Cc1cc(C)nc(CCNC(=O)C2CCC(=O)N(Cc3ccccc3F)C2)n1 (configuration not stated)	nt	i	i	i	i	i
CC(=O)c1cc(-c2ccccc2)n(CC(=O)NCCc2ccc(C)cc2)c1C	nt	i	i	i	i	nt
CC(C)COc1ccc(C(=O)OCCN2CCCCC2)cc1	nt	i	i	i	i	i
Cc1cc(C)c2sc(N3CCN(C(=O)C4CC4)CC3)nc2c1	nt	i	i	i	i	nt
Cn1c(=O)oc2cc(S(=O)(=O)Nc3ccccc3)ccc21	2.5µM	i	i	i	i	i
COc1cc(/C=N\Nc2nc(-c3ccc(C)cc3)c(NC(C)=O)s2)ccc1O	17.8µM	i	i	i	i	i
Cc1ccccc1-c1nc(CS(=O)CC(=O)NC2CCCC2)c(C)o1 (configuration not stated)	nt	i	i	i	i	i
O=C1/C(=C/C=C/c2ccccc2)Oc2c1ccc(O)c2CN1CCN(CCO)CC1	i	i	?	i	i	i
CCOc1ccc(S(=O)(=O)NCCc2csc3nc(-c4ccc(F)cc4)nn23)cc1	nt	i	i	i	i	nt
CCOc1ccc(N2C(=O)CC(Sc3n[nH]c(-c4ccccc4)n3)C2=O)cc1 (configuration not stated)	i	i	6.31µM	i	i	i
Cc1cc(C)c2c(=O)n(CC(=O)Nc3cccc(Cl)c3C)sc2n1	3.2µM	i	i	i	i	i
Cc1ccc(-c2csc3ncn(-n4c(C)ccc4C)c(=O)c23)o1	i	i	32µM	i	i	i
SMILES	PKM2 activator	TrxR1 substrate	rTrxR1 inhibitor	mIDH1 inhibitor	Anesthetic bind	GALK inh
Cc1c(CC(=O)N2CCN(C(=O)C3COc4ccccc4O3)CC2)c(=O)oc2cc(O)c(Cl)cc12 (configuration not stated)	i	i	32µM	i	i	i
CCOc1cc(/C=C(\C#N)C(N)=O)ccc1OS(=O)(=O)c1ccccc1	14µM	i	i	i	i	i
Cc1noc(/C=C/c2ccco2)c1S(=O)(=O)N1CCC(C(=O)N2CCc3ccccc3C2)CC1	20µM	i	50µM	i	?	i
O=C(c1ccco1)N1CCN(C(=O)c2cc(Cl)nc3ccccc23)CC1	nt	i	i	i	nt	nt
CN(Cc1ccco1)S(=O)(=O)c1nnc(NC(=O)c2cccc(Cl)c2)s1	nt	i	25µM!	i	i	i
CN(C)CCC(=O)c1ccc2c(c1)OCO2	i	i	0.316µM	i	i	i
O=C1[C@H](Cc2ccccc2)NC/C=C\C[C@@H](c2ccc(Cl)cc2)N1Cc1ccccc1	nt	i	i	nt	nt	nt
CCOC(=O)C1=NNC2(CC(=O)N(c3cc(C)cc(C)c3)C2=O)C1 (configuration not stated)	i	i	i	i	i	i
CN(CCOC(=O)c1cccc(Br)c1)C(C)(C)C	i	i	i[2.29 µM]	i	i	i
CCCCC(CC)CNC(=O)Cc1ccc(-n2c(=O)[nH]c3ccccc3c2=O)cc1 (configuration not stated)	nt	i	i	i	?	nt
O=C(C[n+]1cccc(Br)c1)c1cc(Cl)ccc1Cl	nt	i	11µM	nt	nt	nt
Cc1ccc(CNC(=O)c2ccc(Cn3nc(C)c(Cl)c3C)o2)cc1	i	i	39.8µM	i	?	i
COCCNC(=O)C(=O)Nc1c2c(nn1-c1ccccc1)CS(=O)(=O)C2	nt	i	i	i	i	nt
Cc1nc([N+](=O)[O-])c(Sc2nc3ccccc3n2C)n1Cc1ccccc1	i	i	6.3µM	i	i	i
Cc1cccc(-c2nc(CS(=O)CC(=O)N3CC(C)CC(C)C3)c(C)o2)c1 (configuration not stated)	nt	i	40µM	i	i	i
O=C(Nc1ccccc1)C1=C(O)CC(c2ccc(Cl)cc2)N2CCN=C12 (configuration not stated)	17.8µM	i	i	i	i	i
Cc1ccc(Cn2c(CCNC(=O)C(C)C)nc3ccccc32)cc1	nt	i	i	i	i	nt
Cc1oc(-c2ccc(Cl)cc2)cc1C(=O)O	i	i	i	i	i	i
O=C(NCc1ccc2c(c1)OCO2)c1ccc(S(=O)(=O)N2CCCCC2)cc1	i	i	i	i	?	i
CCc1ccc(NC(=O)CC2C(=O)OCCN2CC)cc1 (configuration not stated)	nt	i[11.4 µM]	6.3µM	i	i	nt
CC[C@@]1(c2ccccc2C)C(=O)N(C(=O)OC)N1C(=O)OC	?	i	5.6µM	i	i	nt
CCOC(=O)NC1(NC(C)C)Oc2ccccc2O1	i	i	i	i	i	i
NC1=C(Br)C(=O)c2ccccc2C1=O	i	i	i[11.4 µM]	i	i	i
O=S(=O)(c1ccc2nnn(O)c2c1)N1CCOCC1	nt	i	56µM	i	nt	nt
CC1=NN(c2ccc(N)cc2)C(=O)C1	i	i	28.2µM	i	i	i
COc1cc(N(C)C)c(OC)cc1C=O	nt	i	i	nt	nt	nt
Cc1ccc(S(=O)(=O)NCC(=O)NCC(=O)OCc2c(F)cccc2Cl)cc1	35.5µM	i	i	i	i	i

High-throughput results from PubChem BioAssay.
